Experimental data published in the supplement of paper PMC10037445.
In all, about 2,900 compounds were measured (“NF-kB SEAP reporter activity, fold change vs agonist alone”: median about 0.99, highest 2% from about 2.6 on). The full list was thinned out, with the highest values kept by preference.

How the values were obtained:
RAW-Dual [1] = experiment: NF-kB SEAP reporter activity, fold change vs agonist alone; cytotoxicity flag (confluency mask): not cytotoxic; higher = enhanced NF-kB activity
Procedure, shortened: (§1)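 Library stock was pin-tooled at 50 nL into 384-well plates of RAW-Dual macrophages (50,000 cells/well, DMEM), followed 1 h later by a PRR agonist, and the cells were kept at 37 °C, 5% CO2. Supernatant collected after 20 hours was read for IRF by QuantiLuc luminescence and for NF-κB by QuantiBlue absorbance at 620 nm. Reporter activity is fold change over agonist-alone wells, and a well counted as cytotoxic when its IncuCyte confluency was below 70% of agonist controls in both mask sets.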

RAW-Dual [2] = experiment: NF-kB SEAP reporter activity, fold change vs agonist alone; higher = enhanced NF-kB activity
Procedure, shortened: as §1

RAW-Dual [3] = experiment: NF-kB SEAP reporter activity, fold change vs agonist alone; cytotoxicity flag (confluency mask): cytotoxic (confluency <70% of control); higher = enhanced NF-kB activity
Procedure, shortened: as §1

[4] = agonist: ODN 1826 (TLR9) 0.5 ug/mL
[5] = agonist: Pam2CSK4 (TLR2/6) 0.1 ug/mL
[6] = agonist: Pam3CSK4 (TLR2/1) 0.1 ug/mL
[7] = library stock concentration (final ~1000-fold dilution): 10 mM, cytotoxicity flag (confluency mask): not cytotoxic, agonist: Imiquimod (TLR7) […]
[8] = library stock concentration (final ~1000-fold dilution): 10 mM, cytotoxicity flag (confluency mask): not cytotoxic, agonist: MPLA (TLR4) […]

C=C1c2cccc(O)c2C(=O)C2=C(O)C3(O)C(=O)C(C(N)=O)=C(O)C(N(C)C)C3C(O)C12.Cl (stereo unspecified) (library stock concentration (final ~1000-fold dilution): 10 mM water)
NF-kB SEAP reporter activity (RAW-Dual [1]; agonist: LPS (TLR4) 0.1 ug/mL): 1.12 | NF-kB SEAP reporter activity (RAW-Dual [1]; [4]): 1.14 | NF-kB SEAP reporter activity (RAW-Dual [1]; [5]): 1.26 | NF-kB SEAP reporter activity (RAW-Dual [1]; [6]): 1.05

C=C1c2cccc(O)c2C(=O)C2=C(O)C3(O)C(=O)C(C(N)=O)=C(O)C(N(C)C)C3C(O)C12.Cl (stereo unspecified)
NF-kB SEAP reporter activity (RAW-Dual [2]; library stock concentration (final ~1000-fold dilution): 10 mM water, cytotoxicity flag (confluency mask): not cytotoxic, agonist: Imiquimod (TLR7) […]): 0.915 | NF-kB SEAP reporter activity (RAW-Dual [2]; library stock concentration (final ~1000-fold dilution): 10 mM water, cytotoxicity flag (confluency mask): not cytotoxic, agonist: MPLA (TLR4) […]): 1.08

Fc1ccc2c(/C=C/c3nnn[nH]3)c[nH]c2c1
NF-kB SEAP reporter activity (RAW-Dual [2]; [7]): 0.885 | NF-kB SEAP reporter activity (RAW-Dual [2]; [8]): 1.05

Fc1ccc2c(/C=C/c3nnn[nH]3)c[nH]c2c1 (library stock concentration (final ~1000-fold dilution): 10 mM)
NF-kB SEAP reporter activity (RAW-Dual [1]; agonist: LPS (TLR4) 0.1 ug/mL): 1.11 | NF-kB SEAP reporter activity (RAW-Dual [1]; [4]): 0.894 | NF-kB SEAP reporter activity (RAW-Dual [1]; [5]): 0.966 | NF-kB SEAP reporter activity (RAW-Dual [1]; [6]): 1.14

C/C1=C/CC[C@@]2(C)O[C@@H]2[C@H]2OC(=O)[C@H](CN(C)C)[C@@H]2CC1
NF-kB SEAP reporter activity (RAW-Dual [2]; [7]): 0.137 | NF-kB SEAP reporter activity (RAW-Dual [2]; [8]): 0.246

C/C1=C/CC[C@@]2(C)O[C@@H]2[C@H]2OC(=O)[C@H](CN(C)C)[C@@H]2CC1 (library stock concentration (final ~1000-fold dilution): 10 mM)
NF-kB SEAP reporter activity (RAW-Dual [1]; agonist: LPS (TLR4) 0.1 ug/mL): 0.302 | NF-kB SEAP reporter activity (RAW-Dual [1]; [4]): 0.185 | NF-kB SEAP reporter activity (RAW-Dual [1]; [5]): 0.197 | NF-kB SEAP reporter activity (RAW-Dual [1]; [6]): 0.151

CN(C)c1ccc(C(=O)NCCCCCCC(=O)NO)cc1 (library stock concentration (final ~1000-fold dilution): 10 mM)
NF-kB SEAP reporter activity (RAW-Dual [3]; agonist: LPS (TLR4) 0.1 ug/mL): 4.72 | NF-kB SEAP reporter activity (RAW-Dual [3]; [4]): 2.78 | NF-kB SEAP reporter activity (RAW-Dual [3]; [5]): 1.17 | NF-kB SEAP reporter activity (RAW-Dual [3]; [6]): 2.01

O=C(NO)c1cccc(C(=O)NCCc2ccccc2)c1
NF-kB SEAP reporter activity (RAW-Dual [2]; [7]): 1.05 | NF-kB SEAP reporter activity (RAW-Dual [2]; [8]): 1.05

O=C(NO)c1cccc(C(=O)NCCc2ccccc2)c1 (library stock concentration (final ~1000-fold dilution): 10 mM)
NF-kB SEAP reporter activity (RAW-Dual [1]; agonist: LPS (TLR4) 0.1 ug/mL): 0.989 | NF-kB SEAP reporter activity (RAW-Dual [1]; [4]): 1.12 | NF-kB SEAP reporter activity (RAW-Dual [1]; [5]): 0.864 | NF-kB SEAP reporter activity (RAW-Dual [1]; [6]): 0.709

O=C(N/N=C/c1ccc(O)c(O)c1)c1cc2ccccc2cc1O (library stock concentration (final ~1000-fold dilution): 10 mM)
NF-kB SEAP reporter activity (RAW-Dual [1]; agonist: LPS (TLR4) 0.1 ug/mL): 0.616 | NF-kB SEAP reporter activity (RAW-Dual [1]; [4]): 0.257 | NF-kB SEAP reporter activity (RAW-Dual [1]; [5]): 0.16 | NF-kB SEAP reporter activity (RAW-Dual [1]; [6]): 0.192

CN(C)CCCNC(=O)c1ccc(-c2cc(O)c3ncccc3c2)cc1
NF-kB SEAP reporter activity (RAW-Dual [2]; [7]): 1.08 | NF-kB SEAP reporter activity (RAW-Dual [2]; [8]): 1

O=C(CCCCCCC(=O)N/N=C/c1ccc(N(c2ccccc2)c2ccccc2)cc1)NO
NF-kB SEAP reporter activity (RAW-Dual [2]; library stock concentration (final ~1000-fold dilution): 10 mM, cytotoxicity flag (confluency mask): cytotoxic (confluency <70% of control), agonist: Imiquimod (TLR7) […]): 1.77 | NF-kB SEAP reporter activity (RAW-Dual [2]; library stock concentration (final ~1000-fold dilution): 10 mM, cytotoxicity flag (confluency mask): cytotoxic (confluency <70% of control), agonist: MPLA (TLR4) […]): 2.3
